Holding throughout (assay): protein-binding microarray (PBM); PBM: ~300 nM protein, 6 mM HEPES pH 7.8, 80 mM KCl, 0.5 mM EDTA, 0.5 mM EGTA, 6% glycerol, 35 ng/ul poly-dIdC, 1% milk, 1 h, room temperature; Ap Aiptasia and Nv Nematostella (sea anemones) / Co Capsaspora / Aq Amphimedon (sponge) / Dm Drosophila / Hu human; RHD is the Rel homology domain; high values mean tight binding
Common to all, as to conditions: dsDNA, one strand shown

The target in one test is T1, GST-Ap-NF-kB RHD (Exaiptasia pallida (Aiptasia), UniProt A0A913YAJ5 2-422).
T1 sequence: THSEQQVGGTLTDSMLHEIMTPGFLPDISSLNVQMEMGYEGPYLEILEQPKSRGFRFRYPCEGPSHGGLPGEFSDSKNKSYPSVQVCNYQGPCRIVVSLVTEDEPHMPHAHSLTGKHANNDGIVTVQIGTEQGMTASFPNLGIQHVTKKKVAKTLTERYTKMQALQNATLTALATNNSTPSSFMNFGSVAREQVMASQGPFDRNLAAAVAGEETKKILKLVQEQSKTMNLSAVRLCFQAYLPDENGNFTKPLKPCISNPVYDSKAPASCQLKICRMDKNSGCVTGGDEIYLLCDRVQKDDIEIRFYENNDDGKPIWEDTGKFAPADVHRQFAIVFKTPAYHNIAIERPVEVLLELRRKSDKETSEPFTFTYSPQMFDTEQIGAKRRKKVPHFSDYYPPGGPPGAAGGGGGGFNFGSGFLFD

Test [1] addresses T2, GST-Nv-NF-kB (Cys allele) (Nematostella vectensis, UniProt E5G601 2-411).
T2 sequence: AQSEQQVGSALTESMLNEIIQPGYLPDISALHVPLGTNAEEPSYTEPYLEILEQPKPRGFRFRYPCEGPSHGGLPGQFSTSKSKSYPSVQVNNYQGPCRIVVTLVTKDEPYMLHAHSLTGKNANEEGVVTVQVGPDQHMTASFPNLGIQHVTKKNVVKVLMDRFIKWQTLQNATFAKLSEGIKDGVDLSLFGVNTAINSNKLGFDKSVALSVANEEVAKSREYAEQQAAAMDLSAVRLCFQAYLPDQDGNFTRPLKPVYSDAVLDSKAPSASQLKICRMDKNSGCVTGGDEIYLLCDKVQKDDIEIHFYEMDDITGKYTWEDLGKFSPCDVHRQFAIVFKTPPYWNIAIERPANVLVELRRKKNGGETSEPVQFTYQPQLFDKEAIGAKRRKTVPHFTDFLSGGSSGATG

Test [2] deals with T3, GST-Nv-NF-kB (Ser allele) (Nematostella vectensis, UniProt A7UNT2 2-411).
T3 sequence: T2 sequence with Q21R, C66S, S207N, E215Q, V217A, E225K, A268E, D399E

A further test addresses T4, GST-Co-NF-kB (Capsaspora owczarzaki, UniProt F1ARL5 200-546).
T4 sequence: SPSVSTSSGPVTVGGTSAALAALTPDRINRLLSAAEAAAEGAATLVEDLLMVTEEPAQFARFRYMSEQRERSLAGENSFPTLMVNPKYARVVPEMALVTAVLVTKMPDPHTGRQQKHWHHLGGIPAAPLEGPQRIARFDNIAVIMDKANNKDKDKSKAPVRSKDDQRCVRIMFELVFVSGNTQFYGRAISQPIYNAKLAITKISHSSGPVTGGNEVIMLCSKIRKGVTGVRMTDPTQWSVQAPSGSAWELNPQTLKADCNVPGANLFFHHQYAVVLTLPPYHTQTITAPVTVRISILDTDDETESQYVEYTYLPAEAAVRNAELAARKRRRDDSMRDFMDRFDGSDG

The target in a further test is T5, GST-Dm-Relish (Drosophila melanogaster, UniProt Q94527 99-473).
T5 sequence: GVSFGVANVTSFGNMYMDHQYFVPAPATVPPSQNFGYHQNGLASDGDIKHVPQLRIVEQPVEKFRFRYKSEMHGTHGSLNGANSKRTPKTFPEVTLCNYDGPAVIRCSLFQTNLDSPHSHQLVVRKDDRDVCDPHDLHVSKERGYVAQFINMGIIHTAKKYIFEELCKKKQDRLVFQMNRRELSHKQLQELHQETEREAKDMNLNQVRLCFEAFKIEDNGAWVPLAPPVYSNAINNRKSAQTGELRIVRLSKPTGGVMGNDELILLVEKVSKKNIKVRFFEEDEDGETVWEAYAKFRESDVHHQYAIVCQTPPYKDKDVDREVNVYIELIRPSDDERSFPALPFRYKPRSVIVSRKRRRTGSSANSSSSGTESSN

The next test has as its target T6, GST-Aq-NF-kB (Amphimedon queenslandica, UniProt A9Y5G7 2-389).
T6 sequence: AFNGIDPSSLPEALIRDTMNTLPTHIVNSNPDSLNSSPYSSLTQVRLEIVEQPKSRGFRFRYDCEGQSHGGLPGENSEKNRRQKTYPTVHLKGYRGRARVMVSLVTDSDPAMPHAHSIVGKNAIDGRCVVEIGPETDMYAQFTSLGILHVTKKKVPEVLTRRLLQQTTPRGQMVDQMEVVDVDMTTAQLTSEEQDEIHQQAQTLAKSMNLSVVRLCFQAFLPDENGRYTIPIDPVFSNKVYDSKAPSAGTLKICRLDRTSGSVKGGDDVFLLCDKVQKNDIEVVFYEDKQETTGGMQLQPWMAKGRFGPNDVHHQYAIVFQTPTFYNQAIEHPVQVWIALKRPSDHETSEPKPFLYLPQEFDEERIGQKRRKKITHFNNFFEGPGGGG

For a further test, the target named is GST-Hu-p50 (Homo sapiens, UniProt P19838 7-356).

Substitutions are numbered along the chain they refer to.

Sequence of GST-Hu-p50 (P19838 7-356): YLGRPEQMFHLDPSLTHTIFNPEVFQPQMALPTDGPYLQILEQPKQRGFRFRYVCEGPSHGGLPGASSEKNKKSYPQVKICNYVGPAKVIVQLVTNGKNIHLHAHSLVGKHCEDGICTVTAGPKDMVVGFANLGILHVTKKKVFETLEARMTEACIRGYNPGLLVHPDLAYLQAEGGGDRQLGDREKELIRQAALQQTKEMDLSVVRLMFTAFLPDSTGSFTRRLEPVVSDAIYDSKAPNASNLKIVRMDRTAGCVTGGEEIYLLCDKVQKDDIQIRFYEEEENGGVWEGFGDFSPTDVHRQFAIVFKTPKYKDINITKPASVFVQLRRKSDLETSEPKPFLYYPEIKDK

As for “CCGATTAACATCAGGAGTTCCCCTGATGTTAATCGGGTCTTGATTCGCTTGACGCTGCTG”, the binding signal in the test with GST-Ap-NF-kB RHD was determined as 8.41 z-score; in test [1], 9.9 z-score; in test [2], 7.6 z-score; with GST-Co-NF-kB it was 5.41 z-score; in the test with GST-Dm-Relish it was 9.69 z-score; with GST-Aq-NF-kB, 9.11 z-score. The same sequence showed a binding signal with GST-Hu-p50 of 6.51 z-score.
With “CCGATTAACATCAGGGGGTTCTATGATGTTAATCGGGTCTTGATTCGCTTGACGCTGCTG”, the binding signal with GST-Ap-NF-kB RHD was 7.12 z-score; in test [1], 5.57 z-score; in test [2] it was 6.75 z-score; with GST-Co-NF-kB, 2.36 z-score; with GST-Dm-Relish, 6.97 z-score; with GST-Aq-NF-kB it was 5.33 z-score. The same sequence came in with a binding signal with GST-Hu-p50 of 5.89 z-score.
As to “CCGATTAACATCAGGGGAAGAACTGATGTTAATCGGGTCTTGATTCGCTTGACGCTGCTG”, the binding signal with GST-Ap-NF-kB RHD was determined as 4.9 z-score; in test [1], 5.96 z-score; in test [2], 6.48 z-score; in the test with GST-Co-NF-kB, 6.9 z-score; with GST-Dm-Relish, 9.56 z-score; with GST-Aq-NF-kB, 5.61 z-score. In the test with GST-Hu-p50, this sequence displayed a binding signal of 4.93 z-score.
On to “CCGATTAACATCACGTACTTCCCTGATGTTAATCGGGTCTTGATTCGCTTGACGCTGCTG”, for which the binding signal in the test with GST-Ap-NF-kB RHD turned out to be 1.66 z-score; in test [1], 1.92 z-score; in test [2] it was 1.78 z-score; with GST-Co-NF-kB it was 1.1 z-score; with GST-Dm-Relish it was 7.92 z-score; in the test with GST-Aq-NF-kB it was 3.04 z-score. In the test with GST-Hu-p50, this sequence yielded a binding signal of 1.38 z-score.
Consider “CCGATTAACATCATGGGGGAAAATGATGTTAATCGGGTCTTGATTCGCTTGACGCTGCTG”, for which the binding signal with GST-Ap-NF-kB RHD was found to be 5.67 z-score; in test [1], 6.78 z-score; in test [2], 9.23 z-score; with GST-Co-NF-kB it was 10.9 z-score; in the test with GST-Dm-Relish, 3.09 z-score; with GST-Aq-NF-kB, 5.39 z-score. In the test with GST-Hu-p50, this sequence displayed a binding signal of 6.88 z-score.
Regarding “CCGATTAACATCACGGGTTCCCCTGATGTTAATCGGGTCTTGATTCGCTTGACGCTGCTG”, the binding signal turned out to be 7.55 z-score in the test with GST-Ap-NF-kB RHD; 5.61 z-score in test [1]; 6.62 z-score in test [2]; 5.5 z-score with GST-Co-NF-kB; 7.65 z-score with GST-Dm-Relish; 4.79 z-score in the test with GST-Aq-NF-kB. In the test with GST-Hu-p50, the binding signal was 4.64 z-score.
On to “CCGATTAACATCAGGGGATTCTATGATGTTAATCGGGTCTTGATTCGCTTGACGCTGCTG”, for which the binding signal with GST-Ap-NF-kB RHD was 8.9 z-score; in test [1], 9.25 z-score; in test [2] it was 11.1 z-score; with GST-Co-NF-kB it was 3.26 z-score; in the test with GST-Dm-Relish, 7.72 z-score; in the test with GST-Aq-NF-kB it was 6.2 z-score. The sequence also returned a binding signal with GST-Hu-p50 of 6.98 z-score.
Turning to “CCGATTAACATCAGGGTGGGAAATGATGTTAATCGGGTCTTGATTCGCTTGACGCTGCTG”, the binding signal in the test with GST-Ap-NF-kB RHD is 2.06 z-score; in test [1] it was 3.1 z-score; in test [2], 2.77 z-score; with GST-Co-NF-kB, 3.37 z-score; with GST-Dm-Relish, 1.62 z-score; with GST-Aq-NF-kB, 2.27 z-score. This sequence also registered a binding signal with GST-Hu-p50 of 2.15 z-score.
Consider “CCGATTAACATCAAATTGTCCCCTGATGTTAATCGGGTCTTGATTCGCTTGACGCTGCTG”, for which the binding signal in the test with GST-Ap-NF-kB RHD worked out at 4.64 z-score; in test [1] it was 5.87 z-score; in test [2], 6.62 z-score; with GST-Co-NF-kB, 6.08 z-score; in the test with GST-Dm-Relish, 2.6 z-score; in the test with GST-Aq-NF-kB it was 4.84 z-score. For the same sequence, the binding signal with GST-Hu-p50 was 4.96 z-score.
For the sequence “CCGATTAACATCAGACAATCCCCTGATGTTAATCGGGTCTTGATTCGCTTGACGCTGCTG”, the binding signal with GST-Ap-NF-kB RHD turned out to be 6.6 z-score; in test [1] it was 7.1 z-score; in test [2], 7.4 z-score; with GST-Co-NF-kB it was 2.24 z-score; in the test with GST-Dm-Relish, 4.95 z-score; in the test with GST-Aq-NF-kB, 5.98 z-score. The sequence also gave a binding signal with GST-Hu-p50 of 5.79 z-score.

Values taken from PMC5700166.
